Assay outcomes deposited in PubChem BioAssay by several laboratories.
Most compounds without a hit are left out; they make up all but 4.2% or so of the library.
CCHFV vOTU inh = CCHFV vOTU protease inhibitors, primary screen, biochemical, Pep-AMC substrate, fluorescence | 370,000 compounds, 0.55% hits | AID 651958, 2012 | inhibition, % at 11.5 µM
GDH-TPI counter = GDH-TPI coupling enzyme inhibitors, primary screen, artefact control for M. tuberculosis FBA inhibitor project, biochemical, absorbance, full deck; GDH-TPI coupled enzyme counterscreen, NADH absorbance; inhibition, % at 4.8 µM; AID 588335, 2011; 360,000 compounds, 1.2% hits
RecA splice inh = Mtb RecA intein splicing inhibitors, primary screen, biochemical, fluorescence, HTS | AID 2221, 2009 | inhibition, % (test concentration not listed) | cell-free RecA intein splicing | 290,000 compounds, 0.75% hits | Protein RecA (Mycobacterium tuberculosis (strain ATCC 25618 / H37Rv)), P9WHJ3; in the data active means inhibition above about 30%
FBA Mtb inh = Mtb FBA enzyme inhibitors, primary screen, biochemical, fluorescence, strain H37Rv | purified M. tuberculosis FBA, fluorescence read-out | inhibition, % at 1 µM | 360,000 compounds, 2.3% hits; in the data active means inhibition above about 27%
Target sequence (P9WQA3 whole entry, looked up): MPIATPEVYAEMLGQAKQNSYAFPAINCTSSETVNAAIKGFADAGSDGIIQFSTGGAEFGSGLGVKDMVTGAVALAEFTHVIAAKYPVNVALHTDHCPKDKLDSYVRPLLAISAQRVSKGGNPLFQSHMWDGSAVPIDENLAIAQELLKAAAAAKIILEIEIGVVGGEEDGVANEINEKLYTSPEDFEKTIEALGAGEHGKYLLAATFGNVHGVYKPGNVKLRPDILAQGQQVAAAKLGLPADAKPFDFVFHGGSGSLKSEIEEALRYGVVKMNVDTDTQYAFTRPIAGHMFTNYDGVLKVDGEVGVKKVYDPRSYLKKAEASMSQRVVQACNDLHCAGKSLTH
Large screens that a line does not name were inactive. Unless noted, no stated cut-off is given here; in the data, active means inhibition above about 30%; inactive means the rest.

Cc1ccc(C(=O)/C=C/N(C)C)cn1	GDH-TPI counter 31
O=C(C=Cc1ccccc1)c1cccs1	GDH-TPI counter 34.4 (no result: RecA splice inh)
N#Cc1c(C(F)(F)F)cc(C2CC2)[nH]c1=O	FBA Mtb inh active
Cn1c(=O)c2cc(NC(=O)CCc3cccnc3)ccc2n1Cc1ccc(F)cc1	FBA Mtb inh 174.6 (no result: RecA splice inh)
COc1cccc(CNC(=O)[C@@H]2CCCN2C(=O)[C@H]2CCCCN2C(=O)c2cccc(OC)c2)c1	none (no result: GDH-TPI counter, RecA splice inh, FBA Mtb inh)
O=C(O)c1cccc(Cn2c(Cl)c(/C=N/NC(=O)c3cccc(O)c3)sc2=O)c1	GDH-TPI counter 49.8
COC(=O)/C(C#N)=C/c1c(Oc2cccc(C)c2)nc2ccccn2c1=O	none
COc1ccc(CN2CCN(Cc3cccc(F)c3)CC2)cc1OC	none
O=C(O)c1cc2ccc3cccc4ccc(c1)c2c34	FBA Mtb inh 168
COc1ccc(CNC(=O)CN(C(=O)CCC(=O)Nc2ccccn2)c2ccc(C)cc2)cc1	none
COc1ccc(-n2c(=S)[nH]c3cc(C(=O)NCCCN4CCCC4=O)ccc3c2=O)cc1OC	none
O=C(CSc1nc2nc(-c3cccs3)cc(C(F)(F)F)c2c(=O)[nH]1)C(F)(F)F	FBA Mtb inh active
O=C(Cc1ccccc1)c1c[nH]c(C(=O)NCc2ccncc2)c1	none
CN(C)/C=C/C(=O)c1ccc([N+](=O)[O-])c(CS(=O)(=O)c2ccccc2)c1	none
O=C(Nc1cc(Cl)cc(Cl)c1)N[C@@H]1CC[C@@H](CCNS(=O)(=O)c2cccc(F)c2)O[C@@H]1CO	none (no result: GDH-TPI counter, RecA splice inh, FBA Mtb inh)
O=C(c1cc(-c2cccs2)nc2ccccc12)N1CCN(c2ccccc2)CC1	none
Cc1cc(C(=O)N/N=C/c2ccc3c(c2)OCO3)c(C)o1	none
C[C@H](O)C#Cc1cnc2c(c1)C(=O)N([C@H](C)CO)C[C@@H](C)[C@@H](CN(C)Cc1ccc(-c3ccccc3)cc1)O2	none (no result: RecA splice inh)
COC(=O)[C@]12CCCCC=C1N(Cc1ccc(Cl)cc1Cl)C(=O)[C@H](CC(=O)NCc1cccs1)C2	none (no result: GDH-TPI counter, RecA splice inh, FBA Mtb inh)
O=C(CN(C(=O)c1csnn1)c1ccc2c(c1)OCCO2)NCc1ccc(F)cc1	none
CCOP(=O)(OCC)c1nc(-c2ccc(OC)cc2)oc1N1CCOCC1	FBA Mtb inh 174
O=C(O)CCNC(=O)/C(=C\C=C\c1ccccc1)NC(=O)c1ccccc1	GDH-TPI counter 53
CN1CCc2c(sc3nc(SCC(N)=O)n(-c4ccccc4)c(=O)c23)C1	none
Nc1nonc1-n1nnc(C(=O)N/N=C/c2ccc(Br)cc2)c1CSC1=NCCS1	RecA splice inh 31.5
Cc1ccc([C@@H]2CC=C(C(=O)O)[C@H](c3ccc(F)cc3)N2S(=O)(=O)c2ccc(C)cc2)cc1	none (no result: RecA splice inh)
O=C1CSC(c2cn(-c3ccccc3)nc2-c2cc3ccccc3oc2=O)N1Cc1ccco1 (centres undefined)	GDH-TPI counter 31
CC(C)c1cc2cc3ccc(=O)oc3cc2o1	none
Cc1cnc(C(=O)OCC(=O)Nc2cc(-c3cc(C)c(C)cc3C)nn2-c2ccccc2)cn1	none
Cc1c(NC(=S)N/N=C\c2ccccc2O)c(=O)n(-c2ccccc2)n1C	GDH-TPI counter 31
COc1ccc(COc2cccnc2N)cc1	none (no result: RecA splice inh)
CN(C)C1=NC(=O)/C(=C\c2ccccc2)S1	GDH-TPI counter 31
C#CCCOC(=O)Nc1ccccc1	none
COc1ccc(/C(O)=C2/C(=O)C(=O)N(CCCN(C)C)C2c2cccc(Cl)c2)cc1OC (centres undefined)	CCHFV vOTU inh 34
CCOC(=O)/C(C#N)=C1\C(=O)N(Cc2ccccc2)c2ccccc21	none
COc1ccc(CCCNC(=O)C2Cc3c(-c4ccccc4)ccnc3O2)cc1 (centres undefined)	none (no result: RecA splice inh)
Cc1c(C(=O)N2CCN(S(=O)(=O)c3cc(F)ccc3F)CC2)oc2ccccc12	none (no result: RecA splice inh)
COc1ccccc1-c1nc(C#N)c(N2CCCCCC2)o1	FBA Mtb inh active
O=C(N/N=C/c1c[nH]c2ccccc12)c1ccn(Cc2ccc(Cl)cc2)n1	GDH-TPI counter 31.8
Cc1ccc(C(=O)N/N=C/c2c[nH]c3ccccc23)o1	GDH-TPI counter 31.1
CN(CC(=O)Nc1ccccc1Br)C(=O)CN1CCN(Cc2cccc(Cl)c2)CC1	none (no result: RecA splice inh)
O=[N+]([O-])c1cc(/C=N/Nc2nc3ccccc3[nH]2)c(O)cc1O	RecA splice inh 40.2 (no result: GDH-TPI counter, FBA Mtb inh)
COC(=O)[C@@]12CCCN1[C@H](c1ccc(-c3ccc(OC)cc3)c(OC)c1)[C@H]1C(=O)N(C)C(=O)[C@H]12	none
CCn1nc2cc(C(=O)NCc3cc(C(F)(F)F)cc(C(F)(F)F)c3)ccc2c1OC	FBA Mtb inh 39
CCN(CC)CC(O)CN1c2ccccc2Sc2ccccc21 (centres undefined)	none
Cc1ccc(-n2c(SCC(=O)Nc3ccccc3-c3ccccc3)nnc2-c2cccs2)cc1	none (no result: GDH-TPI counter, RecA splice inh, FBA Mtb inh)
COc1ccccc1/C=C/C(=O)NCC(=O)N=Nc1c(O)[nH]c2ccccc12	GDH-TPI counter 36
CCOC(=O)c1ccc(NC2=CC(=O)CC(c3ccco3)C2)cc1 (centres undefined)	GDH-TPI counter 60
C=CCNC(=O)c1c(N)n(Cc2ccco2)c2nc3ccccc3nc12	FBA Mtb inh 112.7
CCOC(=O)c1cc2c(nc1N)CC(C)(C)OC2	FBA Mtb inh 163.7
COc1ccc(C)cc1S(=O)(=O)N(CC(=O)Nc1ccc2c(c1)OCCO2)Cc1ccccc1	none (no result: CCHFV vOTU inh)
CCOC(=O)COc1ccc2cc(C(=O)OCC)c(=O)oc2c1	GDH-TPI counter 38.2, FBA Mtb inh 183.8 (no result: RecA splice inh)
CCN1CCCC1CNC(=O)c1cc2c(-c3ccc(Cl)cc3)nn(C)c2s1 (centres undefined)	none (no result: CCHFV vOTU inh)
COCC1CCN(C(=O)c2cc(COc3cccc4cnccc34)on2)CC1	none
O=C(CN1CCN(Cc2ccccc2Cl)CC1)N/N=C/C=C/c1ccco1	GDH-TPI counter 61
COC(=O)c1ccc(CNC(=O)Cn2cnc3c(OCc4ccccc4)ncnc32)cc1	none (no result: RecA splice inh)
COc1ccc(COc2cc(-c3cccc(OC)c3)nc3ccc(NC(=O)c4ccc(N(C)C)cc4)cc23)cc1	GDH-TPI counter 38 (no result: CCHFV vOTU inh)
CCC(=O)N1N=C(c2ccc(NS(=O)(=O)c3ccccc3)cc2)CC1c1ccco1 (centres undefined)	none (no result: RecA splice inh)
CCOc1cc(/C=N/NC(=O)C(N)=O)cc(Br)c1O	none
C[C@H]1COc2cc(N3CCSCC3)ccc2S(=O)(=O)N1C	none (no result: GDH-TPI counter, RecA splice inh, FBA Mtb inh)
Cc1ccc(N(CC(=O)N/N=C/c2cc(C)n(-c3ccccc3)c2C)S(C)(=O)=O)c(C)c1	none
COc1ccc(C2NN=C(c3ccc(C)cc3)S2)cc1 (centres undefined)	none
CCOc1ccc(-c2nc(C#N)c(N3CCOCC3)o2)cc1	FBA Mtb inh 175
CCC(C)NC(=O)c1c(N)n(Cc2ccc3c(c2)OCO3)c2nc3ccccc3nc12 (centres undefined)	RecA splice inh 41.4
COC(=O)[C@H]1C[C@@]2(N3CCCCC3)c3ccccc3N[C@H]2N1S(=O)(=O)c1ccc([N+](=O)[O-])cc1	none (no result: GDH-TPI counter, RecA splice inh, FBA Mtb inh)
CC(C)NC(=O)C1CC(=O)N(CCc2ccc(F)cc2)C1 (centres undefined)	none (no result: RecA splice inh)
COC1=C/C(=C/c2c(O)c(C#N)c3ccccn23)C=CC1=O	GDH-TPI counter 44
Cc1nnc(NC(=O)C2=COCCO2)s1	none
CC(=O)Cn1c2ccccc2n2nc(CCC(=O)O)c(=O)nc12	none
CCOC(=O)C1CCCN(C(=O)CN2C(=O)NC(C)(c3ccc4ccccc4c3)C2=O)C1 (centres undefined)	none
O=C(O)c1ccc(-n2cccc2/C=C2/NC(=O)N(c3ccccc3)C2=O)cc1	GDH-TPI counter 32
